Screens as filed in PubChem BioAssay.
TROY NFkB inh: blocks TROY-dependent signaling in reporter cells | 360,000 tested, 0.98% active | Q293 LMP1-TROYcd NF-kB luciferase reporter, 4 h | AID 1347056 | inhibition, % at 10 µM;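 active = compounds whose plate-normalised and pattern-corrected inhibition of the luciferase reporter signal at the single screening dose is 50% or more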
TWEAK-Fn14 inh: TWEAK-Fn14 signaling inhibition. 360,000 tested, 2% active. inhibition, % at 10 µM. TWEAK-stimulated Fn14 reporter cells, luciferase luminescence, 8 h. AID 1159606; in the data active = inhibition above about 50%
EWS-Fli inh: EWS/Fli transcriptional activity inhibition; A673 NR0B1-luciferase reporter, viability-normalised; inhibition, % at 12.6 µM; 350,000 tested, 0.67% active;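 active = mean inhibition of at least 50% after viability correction, with every replicate also passing that limit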;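 also: firefly luciferase signal divided by Alamar Blue viability fluorescence both relative to DMSO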
PAX8 inh HTS: inhibitors of PAX8 transcriptional activity in RMG-I cells. AID 652154. RMG-I TPO-luciferase reporter, SteadyGlo, 24 h. inhibition, % at 12.6 µM. 360,000 tested, 1.2% active;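 active = mean replicate inhibition at least 60% with every replicate also reaching 60%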;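 also: luciferase light reporting Pax8 driven TPO promoter activity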
LGR2 inh: inhibitors of bursicon-induced Drosophila LGR2 receptor cAMP signaling. HEK293 LGR2, CRE-luciferase, bursicon-stimulated, 4 h. inhibition, % at 9.99 µM. 380,000 tested, 0.35% active. AID 720647;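 active = drop in luminescence signal, shown as inhibition above about 50% in the replicate tests, limit read from the data, passing the limit was not always enough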;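 also: agonist challenge used bursicon conditioned medium at about half maximal strength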
Each line names hits and unclear results; the compound was inactive in the other large screens. Compounds with a hit are over-represented: about 2.8% of the library has one in this group of screens.

COc1ccc(NC(=O)c2ccc([N+](=O)[O-])o2)cc1	PAX8 inh HTS 76
CCC(=O)N(C)C[C@@H]1[C@H](c2ccc(C3=CCCC3)cc2)[C@H](CO)N1C(=O)CC	none (no result: TROY NFkB inh, TWEAK-Fn14 inh)
CCOC(=O)CCc1ccc(NC(=O)/C=C/c2ccc([N+](=O)[O-])o2)cc1	TWEAK-Fn14 inh 76.7, EWS-Fli inh 50.9
CCN(CC)C(=O)c1cccc(-c2csc(C(C)(O)c3cccc(F)c3)n2)c1 (stereo not given)	TWEAK-Fn14 inh 53
C[C@H]1CCCCO[C@H](CN(C)Cc2ccc(C(F)(F)F)cc2)[C@@H](C)CN([C@@H](C)CO)C(=O)c2cc(NC(=O)Cc3ccccc3)ccc2O1	PAX8 inh HTS 76 (no result: TROY NFkB inh, TWEAK-Fn14 inh)
COc1ccc(CN(C)C[C@@H]2OCCCC[C@H](C)Oc3ccc(NC(=O)Nc4ccc(C(F)(F)F)cc4)cc3C(=O)N([C@H](C)CO)C[C@H]2C)cc1	EWS-Fli inh 71, PAX8 inh HTS 104 (no result: TROY NFkB inh, TWEAK-Fn14 inh, LGR2 inh)
Cc1nc(Nc2ccc3c(c2)OCCO3)c2oc3ccccc3c2n1	none (no result: EWS-Fli inh, PAX8 inh HTS, LGR2 inh)
O=C(Nc1ccc(NC(=O)c2ccco2)nc1)c1cccc(F)c1	none
CCCNC(=O)N1CC2(C1)[C@H](c1ccccc1)[C@H](CO)N2C(=O)c1ccncc1	none (no result: TROY NFkB inh, TWEAK-Fn14 inh)
Cc1sc2ncnc(SC(C)C(=O)N3c4ccccc4Sc4ccccc43)c2c1C (stereo not given)	EWS-Fli inh 89.9
COc1ccc(/C=C2\SC(=S)N(CCCC(=O)N3CCCCC3CCO)C2=O)cc1 (stereo not given)	PAX8 inh HTS 74.6 (no result: EWS-Fli inh)
COC(=O)c1ccc(NC(=O)CN2C(=O)c3ccccc3S2(=O)=O)cc1	none
COc1cc2ccccc2cc1C(=O)O	none (no result: EWS-Fli inh, LGR2 inh)
CCCC#Cc1ccc2c(c1)O[C@@H](CN(C)C(=O)c1ccccc1)[C@H](C)CN([C@H](C)CO)S2(=O)=O	none (no result: TROY NFkB inh, TWEAK-Fn14 inh, PAX8 inh HTS)
Brc1ccc2ncnc(Nc3ccc(N4CCOCC4)cc3)c2c1	TWEAK-Fn14 inh 59.5 (no result: EWS-Fli inh, PAX8 inh HTS)
CCOc1ccc(N(C)S(=O)(=O)c2ccc(-c3cc(C)no3)s2)cc1	EWS-Fli inh 54.9
COc1ccccc1-c1cnc2c(c1)C(=O)N([C@@H](C)CO)C[C@@H](C)[C@H](CN(C)Cc1ccc(F)cc1)O2	none (no result: TROY NFkB inh, TWEAK-Fn14 inh)
CC(C)[C@H](N)C(=O)N[C@H]1CCC2C3CC=C4C[C@@H](O)CC[C@]4(C)C3CC[C@@]21C (stereo not given in full)	EWS-Fli inh 53
O=C1CN(S(=O)(=O)Cc2ccccc2)C[C@@H]2[C@@H](c3ccc(C#Cc4ccc(F)cc4)cc3)[C@@H](CO)N12	PAX8 inh HTS 106 (no result: TROY NFkB inh, TWEAK-Fn14 inh)
C[C@@H]1CCCCO[C@@H](CN(C)C(=O)C2CCCCC2)[C@H](C)CN([C@@H](C)CO)C(=O)c2cc(NC(=O)C3CCCCC3)ccc2O1	none (no result: TROY NFkB inh, TWEAK-Fn14 inh)
C[C@@H]1CN([C@@H](C)CO)C(=O)c2cc(NC(=O)Cc3ccccc3)ccc2O[C@@H](C)CCCCO[C@H]1CN(C)Cc1ccc(C(F)(F)F)cc1	PAX8 inh HTS 76 (no result: TROY NFkB inh, TWEAK-Fn14 inh)
O=C(c1ccc(F)cc1)N1CC(=O)N2[C@H](CO)[C@@H](c3ccc(/C=C/c4ccccc4)cc3)[C@@H]2C1	PAX8 inh HTS 69 (no result: TROY NFkB inh, TWEAK-Fn14 inh)
O=C(CCc1ccc(O)cc1)c1c(O)cc(O)cc1O	none
C[C@@H]1CCCCO[C@@H](CN(C)Cc2ccc(C(F)(F)F)cc2)[C@@H](C)CN([C@H](C)CO)C(=O)c2cc(NC(=O)Nc3ccc4c(c3)OCO4)ccc2O1	none (no result: TROY NFkB inh, TWEAK-Fn14 inh)
COc1ccc(C(=O)c2c(C(F)(F)F)oc3c2C(=O)c2ccccc2C3=O)cc1OC	TROY NFkB inh 51, TWEAK-Fn14 inh 58 (no result: EWS-Fli inh, PAX8 inh HTS, LGR2 inh)
Cc1c(C)n(Cc2ccccc2)c2ncnc(Cl)c12	TWEAK-Fn14 inh 64.9
CCC(=O)Nc1ccc2c(c1)C(=O)N(C)C[C@H](OC)[C@H](C)CN(C(=O)CC1CC1)[C@H](C)CO2	none (no result: TROY NFkB inh, TWEAK-Fn14 inh, PAX8 inh HTS)
O=C(NCCN1C(=O)S/C(=C\c2ccc(OC(F)F)cc2)C1=O)c1cnccn1	EWS-Fli inh 59, PAX8 inh HTS 128
CCN(CC(=O)Nc1c(F)cccc1F)C(=O)c1cc([N+](=O)[O-])ccc1N1CCCCC1	PAX8 inh HTS 79.6
Cc1nc([N+](=O)[O-])c(Sc2nc3ccccc3[nH]2)n1Cc1ccccc1	TWEAK-Fn14 inh 57 (no result: EWS-Fli inh)
O=C1C(Cl)=C(Nc2ccc(O)cc2)C(=O)c2ccccc21	TROY NFkB inh 64.2, EWS-Fli inh 57.3
CCc1ccc(S(=O)(=O)/N=C2\C=C(Nc3cccc(C(=O)O)c3)C(=O)c3ccccc32)cc1	TWEAK-Fn14 inh 98
Cc1ccc(NC(=O)c2cc3ccccc3o2)cc1S(=O)(=O)N(C)C	none (no result: EWS-Fli inh, PAX8 inh HTS, LGR2 inh)
FC(F)(F)c1nc(-c2cccs2)ncc1-c1nnnn1-c1ccc(Cl)cc1	TROY NFkB inh 66.4, TWEAK-Fn14 inh 98.7 (no result: EWS-Fli inh, PAX8 inh HTS, LGR2 inh)
Cc1noc(C)c1S(=O)(=O)Nc1ccc2c(c1)C(=O)N([C@H](C)CO)C[C@H](C)[C@@H](CN(C)S(=O)(=O)c1ccc(F)cc1)OCCCC[C@@H](C)O2	none (no result: TROY NFkB inh, TWEAK-Fn14 inh)
COc1cccc(S(=O)(=O)N[C@@H]2CC[C@H](CCn3cc(-c4ccccc4)nn3)O[C@H]2CO)c1	none (no result: TROY NFkB inh, TWEAK-Fn14 inh)
CO[C@H]1CN(C)C(=O)c2cc(NC(C)=O)ccc2OC[C@H](C)N(Cc2ccccc2F)C[C@H]1C	none (no result: TROY NFkB inh, TWEAK-Fn14 inh, PAX8 inh HTS)
CC(=O)Nc1cccc(C(=O)/C=C/c2ccc(C)cc2)c1	TWEAK-Fn14 inh 71, PAX8 inh HTS 75 (no result: LGR2 inh)
O=C(Nc1nnc(-c2ccc3c(c2)CCCC3)o1)c1c(F)cccc1F	TWEAK-Fn14 inh 53
